Targets with a hit are over-represented here; the source holds about 7,900 in all. About 0.6% of all pairs of compound and target were hits.
Legend:
Assay in all cases: log2 fold change, soluble protein after heating vs DMSO (PISA); higher = thermal stabilisation; K562 cells, 10 uM, 30 min; active = over 0.2 and 3.5 SD of the protein, either way, in both replicates (recomputed)
[1] = compound: COC1=CC=C(C=C1)CN2C=CC3=C2C=C(C=C3)C(=O)NO
Method in brief: (§1)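 Thermal stability values are relative to control samples and come from duplicates. They are expressed as log2 fold changes. For measurement, K562 cells (2×10^6 cells/mL) received 10 μM compound for 30 min, and aliquots were heated for 3 min over 48°C-58°C, pooled, and extracted at 4°C in PBS with 0.5% NP-40. Soluble protein, the supernatant after 21,000xg for 90 min, was quantified by TMTpro 16plex LC-MS/MS with equalised channel sums.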

filanesib = compound: CON(C)C(=O)N1N=C(c2cc(F)ccc2F)S[C@@]1(CCCN)c1ccccc1 [filanesib]
Method in brief: as §1

[2] = compound: COc1cc2nc(-c3cc(F)ccc3O)nc(N[C@@H]3CNC[C@H]3C(C)(C)O)c2cc1OC
Method in brief: as §1

gefitinib = compound: COc1cc2ncnc(Nc3ccc(F)c(Cl)c3)c2cc1OCCCN1CCOCC1 [gefitinib]
Method in brief: as §1

lapatinib = compound: CS(=O)(=O)CCNCc1ccc(-c2ccc3ncnc(Nc4ccc(OCc5cccc(F)c5)c(Cl)c4)c3c2)o1 [lapatinib]
Method in brief: as §1

pictilisib = compound: CS(=O)(=O)N1CCN(Cc2cc3nc(-c4cccc5[nH]ncc45)nc(N4CCOCC4)c3s2)CC1 [pictilisib]
Method in brief: as §1

[3] = compound: CS(=O)(=O)c1ccc(-c2cnc(N)c(C(=O)Nc3ccccc3)n2)cc1
Method in brief: as §1

crizotinib = compound: C[C@@H](Oc1cc(-c2cnn(C3CCNCC3)c2)cnc1N)c1c(Cl)ccc(F)c1Cl [crizotinib]
Method in brief: as §1

duvelisib = compound: C[C@H](Nc1ncnc2nc[nH]c12)c1cc2cccc(Cl)c2c(=O)n1-c1ccccc1 [duvelisib]
Method in brief: as §1

gandotinib = compound: Cc1cc(Nc2cc(CN3CCOCC3)c3nc(C)c(Cc4ccc(Cl)cc4F)n3n2)n[nH]1 [gandotinib]
Method in brief: as §1

[4] = compound: Cc1cc(SCc2sc(-c3ccc(C(F)(F)F)cc3)nc2C)ccc1OCC(=O)O
Method in brief: as §1

doramapimod = compound: Cc1ccc(-n2nc(C(C)(C)C)cc2NC(=O)Nc2ccc(OCCN3CCOCC3)c3ccccc23)cc1 [doramapimod]
Method in brief: as §1

ispinesib = compound: Cc1ccc(C(=O)N(CCCN)[C@@H](c2nc3cc(Cl)ccc3c(=O)n2Cc2ccccc2)C(C)C)cc1 [ispinesib]
Method in brief: as §1

alisertib = compound: COc1cc(Nc2ncc3c(n2)-c2ccc(Cl)cc2C(c2c(F)cccc2OC)=NC3)ccc1C(=O)O [alisertib]
Method in brief: as §1

[5] = compound: COc1cccc2cc(-c3nc([C@H]4CC[C@H](C(=O)O)CC4)n4ncnc(N)c34)[nH]c12
Method in brief: as §1

[6] = compound: C[C@@H]1COCCN1C2=NC(=NC(=C2)C3(CC3)S(=O)(=O)C)C4=C5C=CNC5=CC=C4
Method in brief: as §1

zotarolimus = compound: CO[C@H]1C[C@@H]2CC[C@@H](C)[C@@](O)(O2)C(=O)C(=O)N2CCCC[C@H]2C(=O)O[C@H]([C@H](C)C[C@@H]2CC[C@H](n3cnnn3)[C@H](OC)C2)CC(=O)[C@H](C)/C=C(\C)[C@@H](O)[C@@H](OC)C(=O)[C@H](C)C[C@H](C)/C=C/C=C/C=C/1C [zotarolimus]
Method in brief: as §1

idasanutlin = compound: COc1cc(C(=O)O)ccc1NC(=O)[C@@H]1N[C@@H](CC(C)(C)C)[C@](C#N)(c2ccc(Cl)cc2F)[C@H]1c1cccc(Cl)c1F [idasanutlin]
Method in brief: as §1

[7] = compound: C[C@H](C1=CC=C(C=C1)C(=O)NC2=C3C=CNC3=NC=C2)N
Method in brief: as §1

tozasertib = compound: Cc1cc(Nc2cc(N3CCN(C)CC3)nc(Sc3ccc(NC(=O)C4CC4)cc3)n2)n[nH]1 [tozasertib]
Method in brief: as §1

Measured: log2 fold change

NCOA5 (UniProt Q9HCD5)
Chain of UniProt Q9HCD5 (Q9HCD5 whole entry, looked up): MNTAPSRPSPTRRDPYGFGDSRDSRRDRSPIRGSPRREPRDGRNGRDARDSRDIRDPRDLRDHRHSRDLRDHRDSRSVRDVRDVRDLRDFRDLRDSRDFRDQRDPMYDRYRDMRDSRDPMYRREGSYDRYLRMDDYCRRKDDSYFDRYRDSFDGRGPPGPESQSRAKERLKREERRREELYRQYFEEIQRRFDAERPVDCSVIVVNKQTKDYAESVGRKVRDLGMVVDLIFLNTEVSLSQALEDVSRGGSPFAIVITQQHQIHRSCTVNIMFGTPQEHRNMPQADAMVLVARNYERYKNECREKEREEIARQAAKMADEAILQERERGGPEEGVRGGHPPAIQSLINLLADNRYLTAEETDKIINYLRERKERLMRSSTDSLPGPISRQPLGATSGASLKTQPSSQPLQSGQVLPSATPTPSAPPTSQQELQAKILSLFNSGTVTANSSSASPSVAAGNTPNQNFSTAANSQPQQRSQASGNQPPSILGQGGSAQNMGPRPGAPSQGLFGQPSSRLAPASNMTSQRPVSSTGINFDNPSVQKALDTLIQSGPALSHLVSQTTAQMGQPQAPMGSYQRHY
inactive: [1] 0.046 | filanesib 0.209 | [2] 0.04 | gefitinib 0.145 | lapatinib 0.047 | pictilisib -0.043 | [3] -0.005 | crizotinib -0.131 | duvelisib -0.155 | gandotinib 0.05 | [4] 0.052 | doramapimod 0.168 | ispinesib 0.02

NA (UniProt J3KR12)
inactive: [1] 0.123 | alisertib -0.116 | gefitinib -0.134 | [5] 0.077 | crizotinib 0.251 | [6] 0.061 | doramapimod -0.017 | ispinesib 0.006

NA (UniProt B2RBV5)
Chain of UniProt B2RBV5 (B2RBV5 whole entry, looked up): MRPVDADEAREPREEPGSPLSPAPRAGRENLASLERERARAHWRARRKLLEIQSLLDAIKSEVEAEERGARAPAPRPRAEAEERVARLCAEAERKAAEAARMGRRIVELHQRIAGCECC
inactive: filanesib 0.081 | alisertib -0.043 | [2] 0.001 | gefitinib -0.33 | [5] 0.028 | lapatinib -0.243 | pictilisib 0.061 | [3] -0.027 | [6] 0.064 | gandotinib 0

NKAP (UniProt Q8N5F7)
inactive: [1] -0.005 | zotarolimus 0.112 | idasanutlin 0.115 | alisertib 0.037 | [2] -0.051 | gefitinib -0.029 | [5] -0.13 | lapatinib 0.09 | pictilisib -0.013 | crizotinib -0.113 | [6] -0.118 | [7] 0.013 | duvelisib 0.016 | gandotinib 0.041 | tozasertib 0.039 | [4] -0.034 | doramapimod 0.042 | ispinesib 0.001

MXRA7 isoform 3 (UniProt P84157)
inactive: [2] 0.077 | lapatinib -0.27 | ispinesib -0.092

NAP1L1 (UniProt B7Z9C2)
inactive: [1] -0.116 | idasanutlin -0.004 | alisertib 0.258 | gefitinib 0.03 | [5] 0.066 | pictilisib 0.111 | crizotinib -0.015 | duvelisib 0.327 | gandotinib 0.041 | [4] 0.433 | doramapimod 0.155

ORC3 (UniProt Q9UBD5)
inactive: idasanutlin -0.167

MLH1 (UniProt P40692)
inactive: zotarolimus 0.024 | idasanutlin 0.03 | alisertib -0.171 | [2] -0.135 | [5] -0.1 | lapatinib 0.091 | pictilisib 0.083 | [6] 0.042 | [7] -0.127 | duvelisib 0 | gandotinib -0.068 | tozasertib -0.124 | [4] 0.094

MOB2 isoform 3 (UniProt Q70IA6)
Chain of UniProt Q70IA6 (Q70IA6 whole entry, looked up): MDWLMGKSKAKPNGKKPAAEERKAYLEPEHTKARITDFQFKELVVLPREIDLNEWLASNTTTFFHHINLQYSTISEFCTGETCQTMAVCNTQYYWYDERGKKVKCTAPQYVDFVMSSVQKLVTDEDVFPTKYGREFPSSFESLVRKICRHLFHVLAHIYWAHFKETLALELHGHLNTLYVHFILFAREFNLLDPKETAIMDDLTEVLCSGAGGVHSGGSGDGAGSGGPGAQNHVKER
inactive: zotarolimus 0.205 | alisertib -0.066 | [2] -0.184 | gefitinib 0.051 | [5] 0.02 | lapatinib 0.025 | pictilisib 0.06 | [6] -0.166 | [7] 0.044 | gandotinib -0.093 | tozasertib -0.1 | ispinesib -0.025

NRGN (UniProt Q92686)
Chain of UniProt Q92686 (Q92686 whole entry, looked up): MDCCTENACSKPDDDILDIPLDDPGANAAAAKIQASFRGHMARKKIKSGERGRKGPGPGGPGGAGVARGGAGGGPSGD
active: gandotinib 0.891
inactive: [1] -0.831 | idasanutlin 0.023 | [2] -0.108 | gefitinib -0.012 | lapatinib 0.107 | pictilisib 0.404 | crizotinib 0.241 | [6] 0.043 | doramapimod -0.282 | ispinesib 0

OXR1 isoform 2 (UniProt Q8N573)
Chain of UniProt Q8N573 (Q8N573 whole entry, looked up): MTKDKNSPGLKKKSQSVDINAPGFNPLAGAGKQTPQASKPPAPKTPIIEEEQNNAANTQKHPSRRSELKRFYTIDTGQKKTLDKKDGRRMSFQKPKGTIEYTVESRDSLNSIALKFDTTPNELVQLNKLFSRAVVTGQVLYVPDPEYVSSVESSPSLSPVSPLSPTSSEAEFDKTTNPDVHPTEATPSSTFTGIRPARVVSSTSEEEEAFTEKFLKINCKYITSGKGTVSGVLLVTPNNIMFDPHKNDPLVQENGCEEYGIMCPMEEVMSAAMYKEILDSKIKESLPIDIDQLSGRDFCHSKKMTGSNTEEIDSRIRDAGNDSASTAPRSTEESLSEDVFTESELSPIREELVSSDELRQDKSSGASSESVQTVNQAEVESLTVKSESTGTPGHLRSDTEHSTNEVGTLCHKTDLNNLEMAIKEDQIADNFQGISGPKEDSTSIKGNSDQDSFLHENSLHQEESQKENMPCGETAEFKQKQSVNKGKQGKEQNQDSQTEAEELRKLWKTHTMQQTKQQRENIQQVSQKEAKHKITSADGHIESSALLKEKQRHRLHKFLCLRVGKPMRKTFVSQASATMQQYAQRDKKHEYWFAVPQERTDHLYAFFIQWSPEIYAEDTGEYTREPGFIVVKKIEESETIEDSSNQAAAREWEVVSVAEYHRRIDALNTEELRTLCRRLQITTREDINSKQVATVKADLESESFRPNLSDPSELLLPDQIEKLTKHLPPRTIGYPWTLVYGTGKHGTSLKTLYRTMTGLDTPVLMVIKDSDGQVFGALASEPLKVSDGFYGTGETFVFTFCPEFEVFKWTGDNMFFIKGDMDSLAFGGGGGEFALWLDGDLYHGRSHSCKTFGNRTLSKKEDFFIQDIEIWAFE
inactive: [1] -0.175 | zotarolimus -0.014 | idasanutlin -0.009 | [2] 0.018 | gefitinib 0.014 | lapatinib -0.061 | pictilisib -0.073 | crizotinib -0.027 | [6] 0.187 | [7] -0.105 | duvelisib 0.024 | gandotinib -0.225 | tozasertib 0.005 | [4] 0.043 | doramapimod 0.022 | ispinesib -0.134

NA, A0A1W2PSA9
inactive: zotarolimus -0.275 | idasanutlin 0.049 | pictilisib -0.179 | [7] 0.041 | duvelisib 0.311 | gandotinib 0.403 | tozasertib -0.062 | [4] -0.371 | ispinesib -0.059

NA, A0A494C071
inactive: [1] -0.265 | zotarolimus -0.011 | idasanutlin -0.392 | alisertib 0.016 | gefitinib 0.367 | [5] 0.143 | pictilisib 0.277 | [6] 0.137 | [7] 0.043 | duvelisib 0.007 | gandotinib -0.352 | tozasertib -0.152 | [4] -0.102 | doramapimod 0.104
active: crizotinib -0.887

OVCA2 (UniProt Q8WZ82)
inactive: [1] -0.206 | idasanutlin -0.023 | alisertib 0.102 | [2] 0.201 | gefitinib -0.143 | [5] -0.318 | lapatinib -0.014 | pictilisib -0.176 | crizotinib 0.064 | gandotinib -0.232 | doramapimod -0.186 | ispinesib 0.026

MON1A (UniProt Q86VX9)
inactive: [1] -0.118 | filanesib -0.023 | alisertib 0.291 | [2] -0.042 | gefitinib 0.427 | [5] 0.049 | lapatinib -0.003 | pictilisib -0.011 | [3] 0.049 | [6] 0.057 | duvelisib -0.012 | gandotinib 0.116 | tozasertib -0.111 | [4] 0.011 | doramapimod 0.045 | ispinesib -0.153
active: crizotinib -0.559

MSANTD2 (UniProt Q6P1R3)
inactive: filanesib -0.107 | [3] 0.295 | [6] 0.089 | duvelisib 0.019 | tozasertib 0.064 | [4] 0.039

NELFCD (UniProt Q8IXH7)
Chain of UniProt Q8IXH7 (Q8IXH7 whole entry, looked up): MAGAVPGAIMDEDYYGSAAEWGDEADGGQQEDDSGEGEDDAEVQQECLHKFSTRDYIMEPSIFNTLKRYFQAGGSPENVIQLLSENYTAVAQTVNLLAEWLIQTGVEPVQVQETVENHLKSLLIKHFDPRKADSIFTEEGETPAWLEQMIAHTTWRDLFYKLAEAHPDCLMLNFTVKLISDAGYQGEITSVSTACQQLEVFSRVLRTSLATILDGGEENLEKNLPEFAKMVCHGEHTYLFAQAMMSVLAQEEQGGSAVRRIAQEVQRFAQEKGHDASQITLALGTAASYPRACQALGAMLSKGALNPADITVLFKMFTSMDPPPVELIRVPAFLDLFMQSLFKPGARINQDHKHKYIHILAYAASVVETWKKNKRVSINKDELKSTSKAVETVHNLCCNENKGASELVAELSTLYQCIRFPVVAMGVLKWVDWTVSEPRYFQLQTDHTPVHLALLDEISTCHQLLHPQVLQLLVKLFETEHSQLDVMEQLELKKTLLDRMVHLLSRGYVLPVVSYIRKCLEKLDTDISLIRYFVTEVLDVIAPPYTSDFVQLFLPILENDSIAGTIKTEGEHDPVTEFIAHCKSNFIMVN
inactive: [1] 0.006 | zotarolimus -0.071 | idasanutlin 0 | [2] 0.179 | gefitinib -0.052 | lapatinib -0.006 | pictilisib -0.061 | crizotinib 0.349 | [6] 0.145 | [7] 0.006 | duvelisib 0.13 | gandotinib -0.327 | [4] 0.249 | doramapimod 0.025

MTHFD1, A0A384N5Y3
inactive: filanesib -0.025 | zotarolimus -0.032 | idasanutlin 0.024 | alisertib -0.011 | [2] 0.055 | gefitinib 0.075 | [5] 0.001 | lapatinib -0.016 | pictilisib 0.107 | [3] 0.109 | [6] 0.117 | [7] -0.008 | duvelisib 0.108 | gandotinib -0.036 | tozasertib -0.11 | [4] 0.081 | ispinesib -0.082

MT-ND2 (UniProt P03891)
inactive: [1] -0.029 | zotarolimus 0.065 | idasanutlin -0.143 | alisertib 0.04 | [2] -0.131 | gefitinib 0.106 | [5] 0.074 | lapatinib -0.008 | pictilisib 0.139 | crizotinib 0.096 | [7] -0.028 | duvelisib 0.177 | gandotinib -0.064 | tozasertib 0.07 | [4] 0.101 | doramapimod -0.141 | ispinesib 0.336

NOS1AP (UniProt O75052)
Chain of UniProt O75052 (O75052 whole entry, looked up): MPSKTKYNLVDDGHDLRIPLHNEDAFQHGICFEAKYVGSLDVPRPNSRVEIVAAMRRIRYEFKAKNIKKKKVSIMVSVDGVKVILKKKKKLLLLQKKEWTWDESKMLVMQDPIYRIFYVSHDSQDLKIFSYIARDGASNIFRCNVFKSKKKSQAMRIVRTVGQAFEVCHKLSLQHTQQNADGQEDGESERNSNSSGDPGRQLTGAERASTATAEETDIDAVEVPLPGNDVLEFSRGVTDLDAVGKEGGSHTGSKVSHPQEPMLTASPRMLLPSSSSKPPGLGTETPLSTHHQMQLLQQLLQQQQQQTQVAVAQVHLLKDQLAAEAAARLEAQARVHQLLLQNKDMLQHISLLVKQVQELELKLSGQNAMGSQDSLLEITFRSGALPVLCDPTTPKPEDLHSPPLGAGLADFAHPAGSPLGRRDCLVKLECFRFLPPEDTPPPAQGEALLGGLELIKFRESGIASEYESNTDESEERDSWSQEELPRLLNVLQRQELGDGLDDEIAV
inactive: zotarolimus -0.098 | alisertib 0.353 | [2] -0.09 | [5] -0.118 | lapatinib -0.1 | [6] 0.101 | [7] 0.237 | tozasertib -0.164 | ispinesib -0.279

PACRGL (UniProt Q8N7B6)
inactive: filanesib 0.056 | [3] -0.074

MRM2 (UniProt Q9UI43)
Chain of UniProt Q9UI43 (Q9UI43 whole entry, looked up): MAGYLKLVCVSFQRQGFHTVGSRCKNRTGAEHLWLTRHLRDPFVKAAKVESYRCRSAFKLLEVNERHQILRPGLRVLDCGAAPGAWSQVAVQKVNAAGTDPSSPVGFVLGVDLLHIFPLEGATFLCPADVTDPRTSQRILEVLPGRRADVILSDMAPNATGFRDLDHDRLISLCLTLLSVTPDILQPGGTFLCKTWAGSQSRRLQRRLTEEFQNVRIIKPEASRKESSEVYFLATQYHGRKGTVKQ
active: idasanutlin 0.518
inactive: zotarolimus 0.11 | [2] 0.078 | gefitinib 0.066 | lapatinib 0.108 | [7] -0.042 | duvelisib 0 | tozasertib -0.119 | [4] 0.123

NUDT7 (UniProt P0C024)
Chain of UniProt P0C024 (P0C024 whole entry, looked up): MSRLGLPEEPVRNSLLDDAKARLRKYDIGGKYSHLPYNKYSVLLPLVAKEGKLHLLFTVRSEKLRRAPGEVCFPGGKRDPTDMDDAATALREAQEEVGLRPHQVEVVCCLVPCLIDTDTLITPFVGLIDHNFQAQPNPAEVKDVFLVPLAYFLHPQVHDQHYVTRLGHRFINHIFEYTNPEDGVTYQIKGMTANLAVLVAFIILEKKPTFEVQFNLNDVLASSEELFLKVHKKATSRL
inactive: [1] 0.023 | filanesib -0.092 | gefitinib 0.05 | pictilisib 0.115 | [3] 0.03 | crizotinib 0.004 | [6] 0.248 | gandotinib -0.23 | tozasertib 0.165 | doramapimod 0.011 | ispinesib -0.157

NOLC1 isoform 3 (UniProt Q14978)
inactive: zotarolimus -0.013 | [7] -0.305

MOB3B (UniProt Q86TA1)
inactive: [1] 0.355 | zotarolimus -0.087 | idasanutlin -0.24 | alisertib -0.001 | [2] 0.04 | gefitinib 0.384 | [5] -0.011 | lapatinib -0.033 | pictilisib 0.067 | crizotinib -0.078 | [7] 0.098 | gandotinib 0.039 | tozasertib -0.025 | doramapimod 0

NASP isoform 2 (UniProt P49321)
inactive: alisertib -0.129 | [5] -0.58

OAF (UniProt Q86UD1)
Chain of UniProt Q86UD1 (Q86UD1 whole entry, looked up): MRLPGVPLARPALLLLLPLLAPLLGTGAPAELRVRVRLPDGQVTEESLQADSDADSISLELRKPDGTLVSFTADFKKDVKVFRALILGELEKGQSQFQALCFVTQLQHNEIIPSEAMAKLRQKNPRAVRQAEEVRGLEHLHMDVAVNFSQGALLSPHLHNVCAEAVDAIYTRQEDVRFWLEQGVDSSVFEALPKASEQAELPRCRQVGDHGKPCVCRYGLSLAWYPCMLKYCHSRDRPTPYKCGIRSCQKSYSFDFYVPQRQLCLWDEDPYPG
inactive: filanesib -0.017 | alisertib -0.239 | [3] -0.112 | ispinesib 0.014
active: [5] 0.539

MMADHC (UniProt Q9H3L0)
Chain of UniProt Q9H3L0 (Q9H3L0 whole entry, looked up): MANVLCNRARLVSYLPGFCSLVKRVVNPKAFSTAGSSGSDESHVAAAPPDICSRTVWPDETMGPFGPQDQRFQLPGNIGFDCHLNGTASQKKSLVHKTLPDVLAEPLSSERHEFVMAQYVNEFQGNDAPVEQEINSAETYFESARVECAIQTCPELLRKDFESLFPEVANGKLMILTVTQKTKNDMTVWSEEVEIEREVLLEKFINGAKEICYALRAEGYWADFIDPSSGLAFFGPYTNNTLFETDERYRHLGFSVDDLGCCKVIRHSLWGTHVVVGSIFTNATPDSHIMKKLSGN
inactive: [1] -0.031 | zotarolimus 0.102 | idasanutlin -0.135 | alisertib 0.006 | [2] 0.056 | gefitinib 0.305 | [5] 0.013 | lapatinib 0.176 | pictilisib -0.114 | crizotinib 0.065 | [7] 0.093 | duvelisib 0.007 | gandotinib -0.087 | tozasertib -0.001 | [4] 0.084 | doramapimod 0.099 | ispinesib -0.038

OSBPL2 (UniProt Q9H1P3)
Chain of UniProt Q9H1P3 (Q9H1P3 whole entry, looked up): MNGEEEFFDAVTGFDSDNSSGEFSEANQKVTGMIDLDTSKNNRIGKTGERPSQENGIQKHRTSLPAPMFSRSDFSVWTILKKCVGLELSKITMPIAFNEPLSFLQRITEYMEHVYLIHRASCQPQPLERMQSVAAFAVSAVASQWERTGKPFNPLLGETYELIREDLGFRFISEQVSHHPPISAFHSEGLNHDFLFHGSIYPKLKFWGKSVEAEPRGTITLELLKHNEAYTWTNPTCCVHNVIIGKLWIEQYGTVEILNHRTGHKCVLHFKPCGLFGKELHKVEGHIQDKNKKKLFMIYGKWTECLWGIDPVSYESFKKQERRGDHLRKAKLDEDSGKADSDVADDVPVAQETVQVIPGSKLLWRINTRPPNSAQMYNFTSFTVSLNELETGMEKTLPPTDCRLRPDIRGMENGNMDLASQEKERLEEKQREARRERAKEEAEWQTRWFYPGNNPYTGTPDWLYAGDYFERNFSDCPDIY
inactive: zotarolimus 0.085 | alisertib -0.019 | [2] -0.187 | [5] -0.042 | [7] 0.124
active: lapatinib 1.57

OGFOD2 (UniProt Q6N063)
Chain of UniProt Q6N063 (Q6N063 whole entry, looked up): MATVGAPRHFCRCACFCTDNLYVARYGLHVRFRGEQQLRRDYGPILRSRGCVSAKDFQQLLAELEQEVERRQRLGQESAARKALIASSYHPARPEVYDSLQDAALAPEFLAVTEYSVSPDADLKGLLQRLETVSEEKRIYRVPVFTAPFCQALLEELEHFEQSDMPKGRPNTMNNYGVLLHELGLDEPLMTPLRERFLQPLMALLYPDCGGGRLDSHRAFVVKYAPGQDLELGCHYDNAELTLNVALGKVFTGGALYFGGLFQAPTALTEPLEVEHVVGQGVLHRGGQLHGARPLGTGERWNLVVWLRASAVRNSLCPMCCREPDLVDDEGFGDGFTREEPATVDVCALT
inactive: [1] -0.275 | zotarolimus 0.034 | idasanutlin 0.073 | alisertib 0.007 | gefitinib 0.071 | [5] -0.033 | pictilisib -0.144 | crizotinib 0.04 | [6] 0.042 | [7] -0.058 | duvelisib 0.035 | gandotinib 0.278 | tozasertib 0.003 | [4] 0.034 | doramapimod 0.042 | ispinesib -0.032

— the supplement of paper PMC10849652
